Key:
Assay in all cases: DAPPL (digital affinity profiling via proximity ligation, sequencing); 10 mM Tris-HCl pH 7.5, 50 mM NaCl, 1 mM DTT, 4% glycerol, room temperature, 30 min; GST-TFs on glutathione beads, 16-mer random dsDNA library, 0.1% formaldehyde crosslink after washing; high values mean tight binding
[1] = target: T1, FEV (Homo sapiens, UniProt Q99581 1-238); conditions: protein: recombinant; tags: N-terminal GST; dsDNA, one strand shown
T1 sequence: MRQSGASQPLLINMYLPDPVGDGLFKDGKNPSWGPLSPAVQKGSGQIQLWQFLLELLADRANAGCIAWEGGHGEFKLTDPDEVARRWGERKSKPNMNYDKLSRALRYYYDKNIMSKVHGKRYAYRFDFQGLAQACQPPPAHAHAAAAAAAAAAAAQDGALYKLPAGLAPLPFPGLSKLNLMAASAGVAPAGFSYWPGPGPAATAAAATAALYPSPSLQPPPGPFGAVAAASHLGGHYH
How it was run: (§1)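 Yeast served to express human transcription factors as GST fusions, which were then captured on glutathione beads and labelled with DNA barcodes. Pooled with a tag-only sample, they were incubated with 200 nmole of a 16-mer random double-stranded DNA library for 30 min at room temperature in Tris/NaCl/DTT/glycerol buffer, washed, crosslinked with 0.1% formaldehyde, ligated by proximity, amplified by PCR and sequenced. Dividing each hexamer's read frequency for a factor by its frequency for the tag-only sample gives the binding signal.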

[2] = target: ETV5 (Homo sapiens, UniProt P41161 1-510); conditions: protein: recombinant; tags: N-terminal GST; dsDNA, one strand shown
How it was run: as §1

[3] = target: HSF1 (Homo sapiens, UniProt Q00613 1-529); conditions: protein: recombinant; tags: N-terminal GST; chain copies: 3; dsDNA, one strand shown
How it was run: as §1

[4] = target: T2, SPIC (Homo sapiens, UniProt Q8N5J4 1-248); conditions: protein: recombinant; tags: N-terminal GST; dsDNA, one strand shown
T2 sequence: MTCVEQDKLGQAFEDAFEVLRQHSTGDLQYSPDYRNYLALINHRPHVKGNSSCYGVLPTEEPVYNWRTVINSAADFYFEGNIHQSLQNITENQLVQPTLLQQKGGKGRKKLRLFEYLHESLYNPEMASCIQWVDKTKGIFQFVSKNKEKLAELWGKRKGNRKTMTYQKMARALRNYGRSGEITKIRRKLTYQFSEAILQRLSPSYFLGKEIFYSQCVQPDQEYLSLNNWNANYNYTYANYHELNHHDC
How it was run: as §1

[5] = target: ELF4 (Homo sapiens, UniProt Q99607 1-663); conditions: protein: recombinant; tags: N-terminal GST; dsDNA, one strand shown
How it was run: as §1

[6] = target: T3, ELK4 (Homo sapiens, UniProt P28324-2 1-405); conditions: protein: recombinant; tags: N-terminal GST; dsDNA, one strand shown
T3 sequence: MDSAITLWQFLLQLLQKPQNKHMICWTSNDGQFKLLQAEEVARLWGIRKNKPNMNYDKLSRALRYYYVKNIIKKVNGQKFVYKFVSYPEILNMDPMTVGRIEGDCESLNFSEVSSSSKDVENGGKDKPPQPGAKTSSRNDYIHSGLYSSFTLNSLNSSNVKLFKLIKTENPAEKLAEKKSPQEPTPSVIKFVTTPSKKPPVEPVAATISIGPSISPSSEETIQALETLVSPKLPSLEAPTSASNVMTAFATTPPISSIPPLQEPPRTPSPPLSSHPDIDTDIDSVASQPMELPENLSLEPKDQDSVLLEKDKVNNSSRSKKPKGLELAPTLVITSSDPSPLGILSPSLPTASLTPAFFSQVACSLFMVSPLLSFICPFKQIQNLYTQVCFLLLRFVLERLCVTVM
How it was run: as §1

[7] = target: T4, ETV2 (Homo sapiens, UniProt O00321 1-342); conditions: protein: recombinant; tags: N-terminal GST; dsDNA, one strand shown
T4 sequence: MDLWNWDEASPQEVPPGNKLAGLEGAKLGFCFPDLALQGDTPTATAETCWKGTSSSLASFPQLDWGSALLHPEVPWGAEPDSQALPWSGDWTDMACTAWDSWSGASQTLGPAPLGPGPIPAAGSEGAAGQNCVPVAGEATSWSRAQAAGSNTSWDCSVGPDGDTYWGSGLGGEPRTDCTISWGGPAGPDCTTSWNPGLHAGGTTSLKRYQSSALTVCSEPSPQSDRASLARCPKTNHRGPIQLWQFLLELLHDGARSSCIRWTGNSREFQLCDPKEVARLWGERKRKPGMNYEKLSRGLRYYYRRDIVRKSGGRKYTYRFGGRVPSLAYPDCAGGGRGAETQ
How it was run: as §1

[8] = target: T5, ELF3 (Homo sapiens, UniProt P78545 1-371); conditions: protein: recombinant; tags: N-terminal GST; dsDNA, one strand shown
T5 sequence: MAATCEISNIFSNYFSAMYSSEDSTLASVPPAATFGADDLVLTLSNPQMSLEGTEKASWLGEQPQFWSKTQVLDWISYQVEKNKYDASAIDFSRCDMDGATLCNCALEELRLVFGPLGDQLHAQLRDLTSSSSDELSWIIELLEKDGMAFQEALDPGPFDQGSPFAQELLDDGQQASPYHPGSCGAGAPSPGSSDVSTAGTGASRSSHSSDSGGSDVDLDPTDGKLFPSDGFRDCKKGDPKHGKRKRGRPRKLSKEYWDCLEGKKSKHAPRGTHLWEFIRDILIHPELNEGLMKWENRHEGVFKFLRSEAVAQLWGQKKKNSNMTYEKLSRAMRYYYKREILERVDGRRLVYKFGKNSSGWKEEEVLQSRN
How it was run: as §1

[9] = target: CRX (Homo sapiens, UniProt O43186 1-299); conditions: protein: recombinant; tags: N-terminal GST; dsDNA, one strand shown
How it was run: as §1

[10] = target: ETV1 (Homo sapiens, UniProt P50549 1-477); conditions: protein: recombinant; tags: N-terminal GST; dsDNA, one strand shown
How it was run: as §1

[11] = target: T6, ERF (Homo sapiens, UniProt P50548 1-548); conditions: protein: recombinant; tags: N-terminal GST; dsDNA, one strand shown
T6 sequence: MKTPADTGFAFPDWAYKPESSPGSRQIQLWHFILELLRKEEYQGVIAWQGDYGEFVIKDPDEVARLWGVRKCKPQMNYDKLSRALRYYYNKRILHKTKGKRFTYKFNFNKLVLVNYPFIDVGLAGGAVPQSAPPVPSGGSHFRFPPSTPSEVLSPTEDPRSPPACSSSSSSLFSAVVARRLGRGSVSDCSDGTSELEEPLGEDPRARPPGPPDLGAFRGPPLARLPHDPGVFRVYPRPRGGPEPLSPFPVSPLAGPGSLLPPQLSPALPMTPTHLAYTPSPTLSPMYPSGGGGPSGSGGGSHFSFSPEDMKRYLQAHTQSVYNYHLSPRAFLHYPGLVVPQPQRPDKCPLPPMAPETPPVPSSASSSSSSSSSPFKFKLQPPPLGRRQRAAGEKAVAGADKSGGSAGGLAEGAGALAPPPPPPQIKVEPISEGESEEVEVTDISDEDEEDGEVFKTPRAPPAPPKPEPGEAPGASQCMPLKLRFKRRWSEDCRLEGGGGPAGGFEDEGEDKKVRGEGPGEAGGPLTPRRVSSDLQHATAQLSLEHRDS
How it was run: as §1

[12] = target: T7, ETV3L (Homo sapiens, UniProt Q6ZN32 1-361); conditions: protein: recombinant; tags: N-terminal GST; dsDNA, one strand shown
T7 sequence: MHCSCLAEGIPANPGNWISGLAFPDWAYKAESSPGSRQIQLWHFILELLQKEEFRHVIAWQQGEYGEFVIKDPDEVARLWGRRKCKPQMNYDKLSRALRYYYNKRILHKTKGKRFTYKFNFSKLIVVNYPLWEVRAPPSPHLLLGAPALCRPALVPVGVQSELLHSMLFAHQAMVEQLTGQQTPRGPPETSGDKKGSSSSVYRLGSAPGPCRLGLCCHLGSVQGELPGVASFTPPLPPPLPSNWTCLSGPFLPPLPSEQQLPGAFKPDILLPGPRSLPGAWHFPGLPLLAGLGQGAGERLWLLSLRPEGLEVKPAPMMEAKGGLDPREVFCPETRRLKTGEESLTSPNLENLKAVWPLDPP
How it was run: as §1

[13] = target: T8, ETS2 (Homo sapiens, UniProt P15036 1-469); conditions: protein: recombinant; tags: N-terminal GST; dsDNA, one strand shown
T8 sequence: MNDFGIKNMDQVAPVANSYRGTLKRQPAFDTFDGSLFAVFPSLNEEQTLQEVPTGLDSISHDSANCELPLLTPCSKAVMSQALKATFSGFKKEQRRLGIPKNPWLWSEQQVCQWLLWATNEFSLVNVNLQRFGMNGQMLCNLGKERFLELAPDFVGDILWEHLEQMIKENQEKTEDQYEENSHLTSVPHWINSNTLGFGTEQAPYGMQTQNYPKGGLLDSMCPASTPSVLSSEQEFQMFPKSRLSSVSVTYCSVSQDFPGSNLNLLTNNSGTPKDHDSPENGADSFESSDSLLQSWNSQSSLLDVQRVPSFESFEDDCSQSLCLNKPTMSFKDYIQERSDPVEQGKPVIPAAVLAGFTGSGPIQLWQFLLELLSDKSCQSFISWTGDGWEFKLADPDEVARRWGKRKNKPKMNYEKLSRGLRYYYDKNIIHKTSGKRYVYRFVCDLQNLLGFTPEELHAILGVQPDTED
How it was run: as §1

[14] = target: T9, SPDEF (Homo sapiens, UniProt O95238 1-335); conditions: protein: recombinant; tags: N-terminal GST; dsDNA, one strand shown
T9 sequence: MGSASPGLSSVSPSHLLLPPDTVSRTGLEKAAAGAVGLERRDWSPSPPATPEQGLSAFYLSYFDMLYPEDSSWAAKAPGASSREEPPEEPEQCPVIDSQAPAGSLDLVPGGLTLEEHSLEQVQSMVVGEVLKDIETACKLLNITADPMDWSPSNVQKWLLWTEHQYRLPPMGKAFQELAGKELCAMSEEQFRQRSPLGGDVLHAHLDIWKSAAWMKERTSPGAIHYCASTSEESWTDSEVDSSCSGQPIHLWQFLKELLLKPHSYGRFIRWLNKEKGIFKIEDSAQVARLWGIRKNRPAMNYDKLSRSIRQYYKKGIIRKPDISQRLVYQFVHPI
How it was run: as §1

[15] = target: T10, ETV7 (Homo sapiens, UniProt Q9Y603 1-341); conditions: protein: recombinant; tags: N-terminal GST; dsDNA, one strand shown
T10 sequence: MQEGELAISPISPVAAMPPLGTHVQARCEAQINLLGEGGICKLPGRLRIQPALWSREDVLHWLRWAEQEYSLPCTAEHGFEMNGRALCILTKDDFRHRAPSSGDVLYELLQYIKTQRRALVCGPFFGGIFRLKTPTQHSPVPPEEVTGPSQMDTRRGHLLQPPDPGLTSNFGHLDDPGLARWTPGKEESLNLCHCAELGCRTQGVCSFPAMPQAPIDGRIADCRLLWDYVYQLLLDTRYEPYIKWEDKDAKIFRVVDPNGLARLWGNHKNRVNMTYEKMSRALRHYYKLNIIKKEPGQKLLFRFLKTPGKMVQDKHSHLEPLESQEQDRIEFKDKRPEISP
How it was run: as §1

[16] = target: T11, ELF5 (Homo sapiens, UniProt Q9UKW6-2 1-255); conditions: protein: recombinant; tags: N-terminal GST; dsDNA, one strand shown
T11 sequence: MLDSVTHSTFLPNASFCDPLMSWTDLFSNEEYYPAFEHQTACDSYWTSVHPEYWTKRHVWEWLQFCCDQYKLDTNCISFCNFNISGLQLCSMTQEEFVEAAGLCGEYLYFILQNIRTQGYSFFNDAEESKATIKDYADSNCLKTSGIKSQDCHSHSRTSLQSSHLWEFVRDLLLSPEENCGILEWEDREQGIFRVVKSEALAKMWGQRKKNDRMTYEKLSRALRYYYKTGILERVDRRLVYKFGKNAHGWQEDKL
How it was run: as §1

[17] = target: T12, ETV3 (Homo sapiens, UniProt P41162-2 1-143); conditions: protein: recombinant; tags: N-terminal GST; dsDNA, one strand shown
T12 sequence: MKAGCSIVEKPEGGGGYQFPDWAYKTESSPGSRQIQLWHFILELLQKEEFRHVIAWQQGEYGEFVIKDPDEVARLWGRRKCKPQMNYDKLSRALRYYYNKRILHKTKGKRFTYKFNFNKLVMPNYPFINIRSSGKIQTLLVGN
How it was run: as §1

[18] = target: ETV6 (Homo sapiens, UniProt P41212 1-452); conditions: protein: recombinant; tags: N-terminal GST; dsDNA, one strand shown
How it was run: as §1

ETV6, sequence (P41212 whole entry): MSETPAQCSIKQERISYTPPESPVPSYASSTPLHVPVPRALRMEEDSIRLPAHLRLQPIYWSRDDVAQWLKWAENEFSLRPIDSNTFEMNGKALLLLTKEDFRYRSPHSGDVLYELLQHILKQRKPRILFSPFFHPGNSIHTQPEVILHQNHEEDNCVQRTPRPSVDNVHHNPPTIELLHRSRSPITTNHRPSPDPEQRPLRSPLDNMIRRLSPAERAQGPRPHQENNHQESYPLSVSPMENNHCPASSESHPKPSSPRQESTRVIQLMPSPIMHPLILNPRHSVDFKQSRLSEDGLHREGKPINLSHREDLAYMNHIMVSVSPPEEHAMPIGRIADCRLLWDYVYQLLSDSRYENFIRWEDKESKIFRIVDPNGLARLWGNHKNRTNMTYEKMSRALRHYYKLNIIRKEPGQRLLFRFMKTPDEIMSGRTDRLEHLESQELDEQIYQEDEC
ETV1, sequence (P50549 whole entry): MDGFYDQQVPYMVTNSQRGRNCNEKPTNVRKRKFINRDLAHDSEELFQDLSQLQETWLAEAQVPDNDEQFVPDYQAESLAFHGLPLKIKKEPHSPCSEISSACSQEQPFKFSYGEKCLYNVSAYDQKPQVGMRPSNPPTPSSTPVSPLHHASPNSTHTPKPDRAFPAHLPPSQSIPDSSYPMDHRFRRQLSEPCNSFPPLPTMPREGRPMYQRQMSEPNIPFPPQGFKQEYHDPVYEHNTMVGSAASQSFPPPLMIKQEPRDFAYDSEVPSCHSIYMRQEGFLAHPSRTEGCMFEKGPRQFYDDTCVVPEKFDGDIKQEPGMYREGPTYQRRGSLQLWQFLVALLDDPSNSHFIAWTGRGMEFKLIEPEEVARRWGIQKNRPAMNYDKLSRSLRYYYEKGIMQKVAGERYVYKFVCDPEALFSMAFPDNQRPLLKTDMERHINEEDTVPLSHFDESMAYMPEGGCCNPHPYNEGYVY
CRX, sequence (O43186 whole entry): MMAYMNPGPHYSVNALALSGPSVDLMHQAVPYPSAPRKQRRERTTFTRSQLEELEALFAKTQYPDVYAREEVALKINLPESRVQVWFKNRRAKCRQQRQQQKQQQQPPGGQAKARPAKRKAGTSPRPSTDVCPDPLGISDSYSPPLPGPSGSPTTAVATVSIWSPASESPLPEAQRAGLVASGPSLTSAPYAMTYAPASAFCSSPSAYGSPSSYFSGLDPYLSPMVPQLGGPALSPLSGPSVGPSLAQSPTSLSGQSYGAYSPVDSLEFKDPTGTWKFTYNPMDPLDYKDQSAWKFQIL
ETV5, sequence (P41161 whole entry): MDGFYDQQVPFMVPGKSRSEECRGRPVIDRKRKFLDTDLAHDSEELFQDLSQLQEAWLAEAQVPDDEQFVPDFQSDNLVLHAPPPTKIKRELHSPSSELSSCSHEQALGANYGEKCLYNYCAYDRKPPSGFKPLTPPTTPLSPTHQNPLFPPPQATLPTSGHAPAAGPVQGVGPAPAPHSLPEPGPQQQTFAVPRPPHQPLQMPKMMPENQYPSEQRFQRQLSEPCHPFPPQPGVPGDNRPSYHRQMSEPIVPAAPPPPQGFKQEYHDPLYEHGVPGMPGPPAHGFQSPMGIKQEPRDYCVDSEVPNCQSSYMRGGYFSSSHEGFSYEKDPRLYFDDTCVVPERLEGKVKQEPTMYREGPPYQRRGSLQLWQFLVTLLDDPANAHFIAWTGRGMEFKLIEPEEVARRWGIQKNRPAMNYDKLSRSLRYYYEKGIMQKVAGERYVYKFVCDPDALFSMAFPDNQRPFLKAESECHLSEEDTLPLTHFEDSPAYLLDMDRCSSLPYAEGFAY
ELF4, sequence (Q99607 whole entry): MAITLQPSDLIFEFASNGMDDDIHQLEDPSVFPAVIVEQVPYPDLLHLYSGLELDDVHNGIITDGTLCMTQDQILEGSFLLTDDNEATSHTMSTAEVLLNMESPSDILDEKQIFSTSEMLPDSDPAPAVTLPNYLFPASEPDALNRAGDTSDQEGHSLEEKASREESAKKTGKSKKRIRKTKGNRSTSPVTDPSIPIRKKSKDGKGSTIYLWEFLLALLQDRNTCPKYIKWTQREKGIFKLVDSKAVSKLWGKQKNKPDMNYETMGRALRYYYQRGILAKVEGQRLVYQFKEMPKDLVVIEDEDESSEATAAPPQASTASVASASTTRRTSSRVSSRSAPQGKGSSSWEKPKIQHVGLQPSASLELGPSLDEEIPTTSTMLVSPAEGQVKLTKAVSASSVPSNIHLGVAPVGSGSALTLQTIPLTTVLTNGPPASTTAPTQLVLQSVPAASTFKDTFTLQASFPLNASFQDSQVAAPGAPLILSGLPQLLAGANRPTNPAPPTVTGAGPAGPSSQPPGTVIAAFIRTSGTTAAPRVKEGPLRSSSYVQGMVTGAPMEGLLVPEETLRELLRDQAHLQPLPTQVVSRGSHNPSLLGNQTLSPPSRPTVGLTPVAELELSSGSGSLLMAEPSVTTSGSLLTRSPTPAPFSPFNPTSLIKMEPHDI
HSF1, sequence (Q00613 whole entry): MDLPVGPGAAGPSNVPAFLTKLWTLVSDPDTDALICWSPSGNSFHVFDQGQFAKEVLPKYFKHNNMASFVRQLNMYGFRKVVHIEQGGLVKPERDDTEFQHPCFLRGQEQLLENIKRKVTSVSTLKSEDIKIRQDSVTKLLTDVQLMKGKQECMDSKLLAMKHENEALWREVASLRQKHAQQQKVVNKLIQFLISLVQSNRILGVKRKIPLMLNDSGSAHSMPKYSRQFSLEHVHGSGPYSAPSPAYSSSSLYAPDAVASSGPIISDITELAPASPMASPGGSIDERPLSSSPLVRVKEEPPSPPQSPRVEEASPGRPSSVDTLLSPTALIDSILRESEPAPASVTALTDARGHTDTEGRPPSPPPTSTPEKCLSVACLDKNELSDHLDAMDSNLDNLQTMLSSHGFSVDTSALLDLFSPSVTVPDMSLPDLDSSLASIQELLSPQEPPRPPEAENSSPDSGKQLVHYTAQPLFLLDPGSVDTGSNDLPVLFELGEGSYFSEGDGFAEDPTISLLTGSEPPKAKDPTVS

GAATTC
binding signal [1]: 1.39 fold enrichment (6-mer frequency, TF over GST control) | binding signal [2]: 1.42 fold enrichment (6-mer frequency, TF over GST control) | binding signal [3]: 1.59 fold enrichment (6-mer frequency, TF over GST control) | binding signal [4]: 1.51 fold enrichment (6-mer frequency, TF over GST control) | binding signal [5]: 1.36 fold enrichment (6-mer frequency, TF over GST control) | binding signal [6]: 1.27 fold enrichment (6-mer frequency, TF over GST control) | binding signal [7]: 1.39 fold enrichment (6-mer frequency, TF over GST control) | binding signal [8]: 1.13 fold enrichment (6-mer frequency, TF over GST control) | binding signal [9]: 1.14 fold enrichment (6-mer frequency, TF over GST control) | binding signal [10]: 1.34 fold enrichment (6-mer frequency, TF over GST control) | binding signal [11]: 1.38 fold enrichment (6-mer frequency, TF over GST control) | binding signal [12]: 1.41 fold enrichment (6-mer frequency, TF over GST control) | binding signal [13]: 1.33 fold enrichment (6-mer frequency, TF over GST control) | binding signal [14]: 1.33 fold enrichment (6-mer frequency, TF over GST control) | binding signal [15]: 1.32 fold enrichment (6-mer frequency, TF over GST control) | binding signal [16]: 1.32 fold enrichment (6-mer frequency, TF over GST control) | binding signal [17]: 1.35 fold enrichment (6-mer frequency, TF over GST control) | binding signal [18]: 1.2 fold enrichment (6-mer frequency, TF over GST control)

From paper PMC7862700, “An all-to-all approach to the identification of sequence-specific readers for epigenetic DNA modifications on cytosine”
